TDP1 inh = qHTS Assay for Inhibitors of Tyrosyl-DNA Phosphodiesterase (TDP1) | recombinant TDP1, AlphaScreen DNA substrate cleavage | AID 485290, 2010 | hit rate 0.28% among 350,000 | Potency, µM (highest dose often 130 µM), for the others: top-dose activity change, negative = inhibition, most hits filed as inhibitors; note: nearly all actives have a fitted effect of over 40% in size
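E. coli-derived human Tdp1, 1 nM final. Cpd preinc 15 min RT; substrate 15 nM final, 5 min RT; AS bead mix 10 ug/ml final, 10 min RT. Signal loss = tyrosine-FITC cleavage. No-enzyme wells = max signal.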
DT40 TDP1 no CPT = qHTS for Inhibitors of human tyrosyl-DNA phosphodiesterase 1 (TDP1): qHTS in cells in absence of CPT; Potency, µM (titrated, usually from 46.2 µM), without a hit: top-dose activity change, negative = growth inhibition, most hits filed as inhibitors; hit rate 15% among 420,000; DT40 Tdp1-/- hTDP1 cells, no CPT, ATP luminescence, 48 h; note: nearly all actives have a fitted effect of over 55% in size
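Growth of hTDP1-complemented DT40 Tdp1-knockout cells is measured by ATP luminescence after at least 48 hr compound exposure at 37 °C, with DMSO substituting for the 20 nM CPT used in the parallel screen.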
Gal4-VP16 FLuc = VP16 counterscreen qHTS for inhibitors of ROR gamma transcriptional activity; Drosophila S2 Gal4-VP16 UAS-luciferase, luminescence, 20 h; Potency, µM (doses to about 53.6 µM), for inactives: at the top dose activity, negative = inhibition, usual class: inhibitors; hit rate 3.5% among 310,000;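 note: Gal4-VP16 expression switched on by copper sulfate through the metallothionein promoter; nearly all actives have a fitted effect of over 50% in size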
RORg inh = qHTS for inhibitors of ROR gamma transcriptional activity. hit rate 5.4% among 310,000. Nuclear receptor ROR-gamma (Mus musculus), P51450. Drosophila S2 Gal4-RORgamma UAS-luciferase reporter, 20 h. Potency, µM (titrated, usually from 53.6 µM), for inactives: at the top dose activity change, negative = inhibition, actives largely listed as inhibitors; note: nearly all actives have a fitted effect of over 60% in size
Target sequence (P51450 whole entry, looked up, the tested form may be a part): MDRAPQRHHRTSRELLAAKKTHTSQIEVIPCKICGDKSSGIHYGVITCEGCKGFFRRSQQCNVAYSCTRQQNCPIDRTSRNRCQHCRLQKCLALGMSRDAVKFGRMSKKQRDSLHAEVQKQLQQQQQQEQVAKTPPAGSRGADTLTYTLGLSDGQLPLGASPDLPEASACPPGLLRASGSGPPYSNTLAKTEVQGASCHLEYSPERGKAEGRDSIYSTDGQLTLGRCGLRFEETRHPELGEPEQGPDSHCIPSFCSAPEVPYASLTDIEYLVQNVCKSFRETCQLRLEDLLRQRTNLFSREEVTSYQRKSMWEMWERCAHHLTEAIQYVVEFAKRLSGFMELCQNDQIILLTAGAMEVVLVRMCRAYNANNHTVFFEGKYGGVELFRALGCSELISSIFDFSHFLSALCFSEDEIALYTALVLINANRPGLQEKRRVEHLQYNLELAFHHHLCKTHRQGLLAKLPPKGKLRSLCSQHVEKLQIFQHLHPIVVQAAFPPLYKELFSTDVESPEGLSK
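Drosophila Schneider cells stably carrying a metallothionein-driven Gal4 DBD–ROR gamma fusion and a UAS-Photinus luciferase reporter were exposed to compound for 1 hr, then induced with copper sulfate (700 uM final) for 20 hr at ambient temperature before luminescence reading.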
DT40 TDP1 CPT = qHTS for Inhibitors of human tyrosyl-DNA phosphodiesterase 1 (TDP1): qHTS in cells in presence of CPT; chicken DT40 Tdp1-/-;hTDP1 cells + 20 nM CPT, ATP luminescence, 48 h; Potency, µM (series often up to 46.2 µM), inactives show at the top dose activity change, negative = growth inhibition, hits mostly inhibitors; hit rate 12% among 420,000; AID 686979, 2013; note: nearly all actives have a fitted effect of over 55% in size
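Chicken DT40 Tdp1-/- cells complemented with human TDP1, 400 cells/well, exposed to compounds plus 20 nM camptothecin for at least 48 h at 37 C; viability read as ATP content by CellTiter-Glo luminescence.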
Numbers without * were called inactive; [ ] = dose if it differs, or a comment. Only some compounds are listed: those with a hit (about 19% of all), similar ones and a draw of the others. Calls come from the whole dose curve; as a rule, active = well fitted curve in the direction sought with a large enough effect; inconclusive = small, poorly fitted or top-dose-only effect, or another doubt; inactive = no such curve, though single readings can be large; an effect the other way counts as inactive or inconclusive. % is set by controls: 0 for no effect and ±100 for the full control effect; potency is the fitted concentration of half-maximal effect.

What do the screens show for `COC(=O)c1ccc(C23CC4(C2)[C@H](CN(Cc2ccc(C(F)(F)F)cc2)[C@@H]4c2ccccc2)C3c2ccc(C(F)(F)F)cc2)cc1` (stereo partly drawn)?
TDP1 inh: 9%; Gal4-VP16 FLuc: 12%; RORg inh: -15%

Results for COc1ccc(N2CCN(C(=O)CCc3ccccc3)CC2)cc1 ?
DT40 TDP1 no CPT: 0%; Gal4-VP16 FLuc: -1%; RORg inh: -2%; DT40 TDP1 CPT: -18%

What do the screens show for `COc1ccc(-c2nc(C#N)c(N3CCN(c4ccccc4)CC3)o2)cc1`?
TDP1 inh: 5%; DT40 TDP1 no CPT: -29%; Gal4-VP16 FLuc: -3%; RORg inh: 16%; DT40 TDP1 CPT: 1%

What do the screens show for `Cc1ccc(N2CC(C(=O)Nc3cc(C)ccc3F)CC2=O)cc1` (stereo not drawn)?
TDP1 inh: -2%; DT40 TDP1 no CPT: -8%; Gal4-VP16 FLuc: -5%; RORg inh: 0%; DT40 TDP1 CPT: -1%

Results for COc1ccc(OC)c(CNC(=O)c2coc(=O)c3ccccc23)c1 ?
TDP1 inh: -4%; DT40 TDP1 no CPT: inconclusive; Gal4-VP16 FLuc: 4%; RORg inh: 15%; DT40 TDP1 CPT: -30%

Results for O=C(Nc1nc2ccc(Cl)cc2s1)c1ccc(N2CCCCC2)c([N+](=O)[O-])c1 ?
TDP1 inh: 8%; DT40 TDP1 no CPT: 21µM*; Gal4-VP16 FLuc: -12%; RORg inh: -27%; DT40 TDP1 CPT: 16µM*

Results for O=C(NC1=NCCS1)c1cc(-c2ccc(-c3ccccc3)cc2)nc2ccccc12 ?
TDP1 inh: 6%; DT40 TDP1 no CPT: inconclusive; Gal4-VP16 FLuc: 5µM*; RORg inh: 3.5µM*; DT40 TDP1 CPT: inconclusive

How did CCOC(=O)[C@]12CCC=C1N(Cc1ccc(Cl)cc1Cl)C(=O)[C@H](CC(=O)N1CCCC1)C2 do in these assays?
DT40 TDP1 no CPT: 15µM*; DT40 TDP1 CPT: 16µM*

What do the screens show for `Cn1c(=O)oc2cc(S(=O)(=O)NC(Cc3ccccc3)C(=O)Nc3ccc(F)cc3)ccc21` (stereo not drawn)?
TDP1 inh: 2%; DT40 TDP1 no CPT: 8%; DT40 TDP1 CPT: 0%

What do the screens show for `CCN1C(=O)c2cccc3c(S(=O)(=O)NCc4ccccc4)ccc1c23`?
TDP1 inh: -6%; DT40 TDP1 no CPT: inconclusive; DT40 TDP1 CPT: inconclusive

What do the screens show for `CCOc1ccc(CCNC(=O)COC(=O)Cc2c[nH]c3ccccc23)cc1OCC`?
TDP1 inh: 1%; DT40 TDP1 no CPT: -27%; DT40 TDP1 CPT: -18%

What do the screens show for `Cc1cccc(NNC(=S)Nc2c(C)cccc2C)c1`?
TDP1 inh: 20%; DT40 TDP1 no CPT: inconclusive; Gal4-VP16 FLuc: 3.2µM*; RORg inh: 4µM*; DT40 TDP1 CPT: inconclusive

How did COc1ccc(Cl)cc1-c1nc(SCC(=O)NC(C)(C)C)n[nH]1 do in these assays?
TDP1 inh: -1%; DT40 TDP1 no CPT: inconclusive; Gal4-VP16 FLuc: 6%; RORg inh: -17%; DT40 TDP1 CPT: 3%

Results for C=C[C@]1(C)C[C@@H](OC(=O)CSCCN(CC)CC)[C@]2(C)[C@H](C)CC[C@]3(CCC(=O)[C@H]32)[C@@H](C)[C@@H]1O ?
DT40 TDP1 no CPT: 3µM*; DT40 TDP1 CPT: 7.5µM*

How did COc1cc(/C=N/NC(=O)c2ccncc2)ccc1OCCN1CCCCC1 do in these assays?
TDP1 inh: -3%; DT40 TDP1 no CPT: -2%; Gal4-VP16 FLuc: -11%; RORg inh: -21%; DT40 TDP1 CPT: -14%

What do the screens show for `CCOc1ccc(-n2c(SCC(=O)Nc3cc(C)on3)nnc2-c2c[nH]c3ccccc23)cc1`?
TDP1 inh: 6%; DT40 TDP1 no CPT: -24%; Gal4-VP16 FLuc: -14%; RORg inh: 7%; DT40 TDP1 CPT: -13%

Results for C=CCSc1nnc2nc3[nH]c4c(C)cccc4c3nn12 ?
TDP1 inh: 2%; DT40 TDP1 no CPT: inconclusive; Gal4-VP16 FLuc: 1%; RORg inh: -17%; DT40 TDP1 CPT: 1%

Results for CCOc1cc(NC(=O)c2cccs2)c(OCC)cc1NC(=O)c1ccco1 ?
TDP1 inh: 1%; DT40 TDP1 no CPT: -26%; Gal4-VP16 FLuc: -3%; RORg inh: 10%; DT40 TDP1 CPT: inconclusive

How did CCN1CCN(C(CNS(=O)(=O)c2ccccc2)c2ccccc2)CC1 (stereo not drawn) do in these assays?
TDP1 inh: 2%; DT40 TDP1 no CPT: 10%; Gal4-VP16 FLuc: 5%; RORg inh: 0%; DT40 TDP1 CPT: -9%

How did CCOc1ccc(C(=O)Nc2nc3ccccc3[nH]2)cc1OCC do in these assays?
TDP1 inh: 6%; DT40 TDP1 no CPT: 8.2µM*; Gal4-VP16 FLuc: 16µM*; RORg inh: 1.4µM*; DT40 TDP1 CPT: 21µM*

What do the screens show for `CN(CC(=O)Nc1ccc(Cl)c(C(F)(F)F)c1)C(=O)C1CC(=O)N(Cc2ccco2)C1` (stereo not drawn)?
DT40 TDP1 no CPT: 23µM*; DT40 TDP1 CPT: 13µM*

Results for COCCn1c(N)c(Sc2ccc(C)cc2)c(=O)[nH]c1=O ?
DT40 TDP1 no CPT: -5%; Gal4-VP16 FLuc: 1%; RORg inh: -3%; DT40 TDP1 CPT: -1%

Results for CCN1CCN(c2ccc(S(=O)(=O)N3CCCCC3)cc2NC(=O)c2ccc(F)cc2)CC1 ?
TDP1 inh: 4%; DT40 TDP1 no CPT: 21µM*; Gal4-VP16 FLuc: 2%; RORg inh: -6%; DT40 TDP1 CPT: inconclusive

Results for COc1ccc(Cl)cc1NC(=O)c1c(NCc2cccs2)sc2c1CCC(C)C2 (stereo not drawn) ?
TDP1 inh: 6%; DT40 TDP1 no CPT: 13µM*; DT40 TDP1 CPT: inconclusive

How did CCOc1ccc(NC(=O)CN(C)C(=O)CCCOc2ccc(Br)cc2)cc1OCC do in these assays?
TDP1 inh: 6%[0.505 µM]; DT40 TDP1 no CPT: inconclusive; DT40 TDP1 CPT: 18µM*

How did O=[N+]([O-])c1ncccc1OCc1ccc(-c2ccccc2)cc1 do in these assays?
DT40 TDP1 no CPT: 16µM*; Gal4-VP16 FLuc: -16%; RORg inh: inconclusive; DT40 TDP1 CPT: inconclusive

What do the screens show for `CCOc1cc(NC(=O)c2ccco2)c(OCC)cc1NC(=O)Cc1cccc(OC)c1`?
TDP1 inh: 10%; DT40 TDP1 no CPT: 26µM*; Gal4-VP16 FLuc: -15%; RORg inh: -23%; DT40 TDP1 CPT: inconclusive

Results for CC1CCCN(C(=S)Nc2ccc(Nc3ccccc3)cc2)C1 (stereo not drawn) ?
TDP1 inh: 5%; DT40 TDP1 no CPT: 9.2µM*; Gal4-VP16 FLuc: inconclusive; RORg inh: 11µM*; DT40 TDP1 CPT: 10µM*

What do the screens show for `CCOC(=O)C1CCCN(C(=O)c2cccc(S(=O)(=O)N(C)c3ccc(OC)cc3)c2)C1` (stereo not drawn)?
TDP1 inh: 7%; DT40 TDP1 no CPT: inconclusive; DT40 TDP1 CPT: inconclusive

How did COc1ccc(CN(C)[C@H]2C[C@H]3c4[nH]c5ccccc5c4CCN3C[C@H]2[C@H](C)O)cc1 do in these assays?
DT40 TDP1 no CPT: 18µM*; DT40 TDP1 CPT: inconclusive
